Counter-ions that a name gives are not always drawn. ± gives the uncertainty stated by the source.
Each molecule was assayed on NCC-MFS5-C1 (assay: cell viability relative to DMSO control; higher = less growth inhibition). Details: 10 µM; treatment time: 3 days.
Experimental: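 NCC-MFS5-C1 myxofibrosarcoma cells (1x10^4 per well, 384-well) were treated on day 2 with 10 µM of each drug. On day 5, viability was read by CCK-8 absorbance at 450 nm and normalised to the DMSO control (%), n = 2.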
For C=C1C[C@@H]2[C@H](CC[C@]3(C)C(=O)CC[C@@H]23)[C@@]2(C)C=CC(=O)C=C12 [Exemestane], the cell viability was 100 ± 4.3%. C/C=C(\C)C(=O)N[C@@H](c1ccccc1)[C@@H](O)C(=O)O[C@H]1C[C@@]2(O)[C@@H](OC(=O)c3ccccc3)[C@@H]3[C@]4(OC(C)=O)CO[C@@H]4C[C@H](O)[C@@]3(C)C(=O)[C@H](OC(C)=O)C(=C1C)C2(C)C [Cephalomannine] gave a cell viability of 50.2 ± 8.7%. Molecule O=C(O)CCCc1ccc(N(CCCl)CCCl)cc1 [Chloroambucil] has a cell viability of 99.4 ± 29%. Cn1c(CCCC(=O)O)nc2cc(N(CCCl)CCCl)ccc21 [Bendamustine HCl] showed a cell viability of 66.3 ± 8.2%. Cc1c(N)nc(C(CC(N)=O)NCC(N)C(N)=O)nc1C(=O)NC(C(=O)NC(C)C(O)C(C)C(=O)NC(C(=O)NCCc1nc(-c2nc(C(=O)NCCC[S+](C)C)cs2)cs1)C(C)O)C(O[C@@H]1O[C@@H](CO)[C@@H](O)[C@H](O)[C@@H]1O[C@H]1O[C@H](CO)[C@@H](O)[C@H](OC(N)=O)[C@@H]1O)c1cnc[nH]1 (some centres not stated) [Bleomycin Sulfate] gave a cell viability of 78.3 ± 12%. With NCCCNCCSP(=O)(O)O [Amifostine] the cell viability was 103 ± 3%. Molecule N.N.[Cl][Pt][Cl] [Cisplatin] has a cell viability of 79.1 ± 4.2%. CC[C@@]1(O)C(=O)OCc2c1cc1n(c2=O)Cc2cc3ccccc3nc2-1 [Camptothecin] showed a cell viability of 52.5 ± 6.1%. O=P1(NCCCl)OCCCN1CCCl (configuration not stated) [Ifosfamide] gave a cell viability of 79.9 ± 6.8%. In the case of C=CCN1CC[C@]23c4c5ccc(O)c4O[C@H]2C(=O)CC[C@@]3(O)[C@H]1C5 [Naloxone HCl], the cell viability is reported as 72.1 ± 2.9%. For CC(=O)OC12COC1CC(O)C1(C)C(=O)C(O)C3=C(C)C(O)CC(O)(C(OC(=O)c4ccccc4)C21)C3(C)C (configuration not stated) [10-Deacetylbaccatin-III], the cell viability was 86.6 ± 0.96%. Work on O=P1(N(CCCl)CCCl)NCCCO1 (configuration not stated) [Cyclophosphamide Monohydrate] yielded a cell viability of 85.6 ± 2.8%.
